Among the data in PubChem BioAssay (NCI) are growth values, retold here.

SMILES strings stand for the structures. The panel holds about 83,000 compounds, 20% with a hit somewhere; the sample as a whole holds those more often.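 Single-concentration screen, 48 h exposure, 96-well plates. Endpoint: percent growth. Below 10 = active.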 Unmarked numbers belong to inactive results. Calls of active or inactive are those of the source.

Among the test systems are DU-145 prostate; K-562 leukemia; MALME-3M melanoma; MDA-MB-231 breast; RXF 393 renal; SF-268 CNS; SF-295 CNS; SF-539 CNS; UACC-257 melanoma; M14 melanoma; HCT-15 colon; HT29 colon; SNB-75 CNS; SNB-19 CNS; U251 CNS; PC-3 prostate; SK-MEL-5 melanoma; UACC-62 melanoma; LOX IMVI melanoma; SK-MEL-28 melanoma.
Holding throughout (experiment): NCI-60 one-dose screen, 48 h (100 = growth as untreated, 0 = no growth, -100 = all killed)
What all share (settings): 10 µM unless noted

As for `COc1ccc(C2NC(=O)C(C#N)c3c2sc2c(F)cccc32)cc1` (centres undefined), the growth with DU-145 prostate was 67.8%; with K-562 leukemia, 14.1%; in the assay on MALME-3M melanoma, 47.2%; in the assay with MDA-MB-231 breast, 71.2%; in the assay on RXF 393 renal, 55.9%; in the assay with SF-268 CNS it was 62%. Moreover, the growth with SF-295 CNS was 30.5%; with SF-539 CNS, 39.5%; in the assay on UACC-257 melanoma, 63.9%; in the assay on M14 melanoma it was 33.3%; in the assay with HCT-15 colon, 33.6%; in the assay on HT29 colon, 50.5%. In addition, the growth was 13.6% in the assay with SNB-75 CNS; 42.7% in the assay with SNB-19 CNS; 47.3% in the assay on U251 CNS; 52.4% in the assay on PC-3 prostate; 60.6% with SK-MEL-5 melanoma; 36.4% in the assay on UACC-62 melanoma. In addition, the growth in the assay with LOX IMVI melanoma is 45.6%.

As to `Nc1cc(Cl)cc2cccnc12`, the growth in the assay with DU-145 prostate is 109%; with K-562 leukemia, 98.1%; in the assay on MALME-3M melanoma, 122%; in the assay on MDA-MB-231 breast it was 95.8%; with RXF 393 renal, 112%; in the assay on SF-268 CNS, 88%. Also, the growth in the assay on SF-295 CNS is 114%; in the assay with SF-539 CNS it was 98%; in the assay with UACC-257 melanoma, 127%; in the assay with M14 melanoma it was 115%; in the assay with HCT-15 colon, 103%; with HT29 colon it was 101%. In addition, the growth is 79.9% with SNB-75 CNS; 109% in the assay on SNB-19 CNS; 111% with U251 CNS; 87.5% with PC-3 prostate; 101% in the assay with SK-MEL-5 melanoma; 103% in the assay with UACC-62 melanoma. The growth in the assay on LOX IMVI melanoma was 88.1%.

On to `Nc1cccc2c1C(=O)c1cccc(NC(=O)c3ccccc3)c1C2=O`, for which the growth in the assay with DU-145 prostate was 6.99% (active); in the assay on K-562 leukemia, 13.3%; with MALME-3M melanoma, -17% (active); with MDA-MB-231 breast, 38.4%; in the assay with RXF 393 renal it was -10.7% (active); in the assay with SF-268 CNS, 51.5%. In addition, the growth in the assay on SF-295 CNS is -30.3% (active); in the assay with SF-539 CNS, -2.57% (active); in the assay with UACC-257 melanoma, 56.2%; in the assay on M14 melanoma, 14.2%; with HCT-15 colon, 28.6%; in the assay on HT29 colon, 2.96% (active). Also, the growth with SNB-75 CNS was 6% (active); with SNB-19 CNS, 45.3%; in the assay with U251 CNS it was 22.9%; with PC-3 prostate it was 32.5%; in the assay with SK-MEL-5 melanoma, 12.3%; in the assay on UACC-62 melanoma, 48.4%. Also, in the assay on LOX IMVI melanoma, the growth is 8.96% (active).

`CCN(CC)c1ccc2cc(NC(=O)OCCNC(=O)CCNC(=O)[C@H](CC(C)C)NC(=O)C(C)(C)NC(=O)C(C)(C)NC(=O)[C@H](CC(C)C)NC(=O)CCNC(=O)C(C)(C)NC(=O)[C@H](CC(C)C)NC(=O)CCNC(=O)[C@@](C)(CC)NC(=O)[C@H](C)NC(=O)CCNC(=O)C(C)(C)NC(=O)[C@H](C)NC(=O)[C@@H]3CCCN3C(=O)[C@@](C)(CC)NC(=O)[C@H](Cc3ccccc3)NC(=O)C3CCCN3C(=O)C(C)(C)NC(=O)C3CCCN3C(=O)C(C)(C)NC(C)=O)c(=O)oc2c1` (some centres undefined): the growth with DU-145 prostate is -100% (active); in the assay with K-562 leukemia, -59.5% (active); in the assay on MALME-3M melanoma, -80.4% (active); with MDA-MB-231 breast it was -83.2% (active); in the assay with RXF 393 renal, -82% (active); in the assay on SF-268 CNS, -94.6% (active). For the same molecule, the growth in the assay with SF-295 CNS is -84.7% (active); in the assay on SF-539 CNS, -84.7% (active); in the assay on UACC-257 melanoma, -89.4% (active); with M14 melanoma, -79.4% (active); with HCT-15 colon, -93.3% (active); in the assay with HT29 colon, -81.4% (active). Also, the growth in the assay on SNB-75 CNS was -91.6% (active); in the assay on SNB-19 CNS, -76.5% (active); in the assay with U251 CNS, -85.6% (active); with PC-3 prostate it was -91.2% (active); with SK-MEL-5 melanoma, -100% (active); with UACC-62 melanoma it was -76.2% (active). Further, the growth in the assay on LOX IMVI melanoma was -85% (active); in the assay on SK-MEL-28 melanoma, -84.1% (active).

On to `Cc1cnc([C@]23CC[C@@H](C)[C@H](C)[C@H]2C2=CC[C@@H]4[C@@]5(C)Cc6c([nH]c7ccccc67)C(C)(C)[C@@H]5CC[C@@]4(C)[C@]2(C)CC3)o1`, for which the growth in the assay on DU-145 prostate is 69.9% [100 µM]; in the assay on K-562 leukemia, 38.3% [100 µM]; in the assay on MALME-3M melanoma, 59.1% [100 µM]; in the assay with MDA-MB-231 breast, 38.3% [100 µM]; in the assay on RXF 393 renal, 101% [100 µM]; in the assay on SF-268 CNS, 36.1% [100 µM]. Besides, the growth in the assay on SF-295 CNS was 31.7% [100 µM]; in the assay with SF-539 CNS it was 6.53% [100 µM] (active); with UACC-257 melanoma, 61.5% [100 µM]; in the assay on M14 melanoma, 28.4% [100 µM]; with HCT-15 colon, 66.8% [100 µM]; in the assay on HT29 colon, 25.7% [100 µM]. For the same molecule, the growth was 62.4% [100 µM] with SNB-75 CNS; 35.6% [100 µM] in the assay with SNB-19 CNS; 41.7% [100 µM] in the assay on U251 CNS; 55.4% [100 µM] in the assay on PC-3 prostate; 29% [100 µM] with SK-MEL-5 melanoma; 24.4% [100 µM] with UACC-62 melanoma. Besides, the growth in the assay with LOX IMVI melanoma was 17.3% [100 µM].

As for `O=c1c2c3c(sc2n2cnnc2n1Cc1ccccc1)CCCC3`, the growth in the assay with DU-145 prostate is 106%; with K-562 leukemia, 69.9%; with MALME-3M melanoma, 95.8%; with MDA-MB-231 breast, 96.6%; with RXF 393 renal, 101%; in the assay on SF-268 CNS, 107%. The growth with SF-295 CNS was 57.1%; in the assay on SF-539 CNS, 93.5%; in the assay on UACC-257 melanoma, 131%; in the assay with M14 melanoma, 164%; in the assay with HCT-15 colon it was 93.4%; in the assay with HT29 colon, 100%. Also, the growth is 111% in the assay on SNB-75 CNS; 99% in the assay with SNB-19 CNS; 102% with U251 CNS; 99.7% with PC-3 prostate; 98% in the assay on SK-MEL-5 melanoma; 91.8% with UACC-62 melanoma. Besides, the growth in the assay with LOX IMVI melanoma was 97.6%.

As for `O=C1CC(C(F)(F)F)Cc2nc3ccc(Br)cc3cc21` (centres undefined), the growth with DU-145 prostate is 102%; with K-562 leukemia, 79.1%; in the assay on MALME-3M melanoma, 84.1%; in the assay with MDA-MB-231 breast, 82.4%; with RXF 393 renal it was 91.1%; in the assay with SF-268 CNS it was 88.4%. Besides, the growth was 90.2% with SF-295 CNS; 93.9% in the assay on SF-539 CNS; 106% with UACC-257 melanoma; 90.7% with M14 melanoma; 89.9% with HCT-15 colon; 98.2% in the assay on HT29 colon. Moreover, the growth in the assay with SNB-75 CNS was 78.5%; in the assay with SNB-19 CNS, 92%; in the assay on U251 CNS, 92.2%; in the assay on PC-3 prostate, 82%; in the assay on SK-MEL-5 melanoma, 92.6%; with UACC-62 melanoma it was 81.1%. In addition, the growth in the assay on LOX IMVI melanoma was 91.1%.
